In the supplement of paper PMC6555819:

The sequences below were run on LXRa homodimer (NR concentration 270 nM) (assay: PBM binding z-score (relative to random genomic background probes); higher = stronger binding; sequences stand for … in GC…GCGATTGACAGCGTAGAATGAAGG).
Summary of the method: (§1)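 Probes were double-stranded and carried 34-nt variable regions with direct-repeat seeds, single-nucleotide variants, half-site ablations and random human genomic background sequences, printed on custom Agilent 4×180K protein-binding microarrays. Arrays were incubated 1 h with ligand-free nuclear receptor dimers in PBS pH 7.4, 2% milk, 0.02% Triton X-100, 1 mM DTT, 0.2 mg/mL BSA and 0.4 mg/ml salmon testes DNA. Antibodies against each partner (one per run) detected binding, and scanned fluorescence was regression-normalized. Binding z-scores use the random background probes as reference.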

Row | Sequence | PBM binding z-score
1 | TCATATAGGTAAACAGGTGAAACTCCGTAAGTTA | 0.143
2 | TCTAGCAAGCCAGAGGGTCACTCAAGAGGTACGG | -0.557
3 | ACAGACCGGTGAGTGAAGGTAACTCAGCTGGACG | -0.654
4 | CCGACTGGGGCAAGATTACCATAACGCACAGCCA | -0.473
5 | GGAACGAGGGCAAAGTCGATAGCATCTGTCGACG | -0.902
6 | ACTATCAGTTGAGACGAGGGCAACCGATAGGTTG | -0.515
7 | AATACACGGTCACTAGGCCAGAGTAGGTACGAAT | 1.32
8 | TCTCGGAGGACACGAGAGGTCAGAGCTCGACATC | 2.61
9 | ACAGACAGGTGATGAACGTAACTCAGGCTATCAT | 0.0611
10 | ATACCAAGGTGATCGTGAGGTCGTTGTTACTAAC | 0.763
11 | GCTACCAGGCCATTTGGGTCACTCAATGACGGGC | -0.549
12 | TCGAGTCGGTTACCAATGGGGCATTCAGCTTTCT | -0.421
13 | TATCGGAGGACACGAAGGTCAGAGCTTTCCAGAG | 1.08
14 | ATCGAAAGGTCGTTAGGTGAGTATACAGAAAGGC | 0.592
15 | AGTCAAAGTTCATCTAGGTAACGTACGATATGCT | 5.65
16 | ACAGACAGGTGATTAAGGTAACTCAGGCTATCAT | -0.11
17 | AGTCAAAGTTCACTAGGTAACGTATGATTCAGCT | 2.85
18 | TCTAATAGTTGAAGGGCAACCGACGAGTCCGTTT | 0.0231
19 | GCTAGCAGGCCTTTTGGGTCACTCAATGACGGGC | -0.408
20 | GCTTACGGGTCAAAGGTTATATCATGAATAGAAT | 1.25

Row | Sequence | PBM binding z-score
21 | TCTAGTTGCTCACGGAGGTCACACACGACGGGTA | 1.86
22 | CTCGAAAGATCGTGCTCAGGTGAGTATACCAAAC | -0.396
23 | TTACCAAGGAGAAAGGTCGTTGATGCACGCCTTG | 0.0075
24 | GCTATTAGTTGAAAGGGCATCCGAATGATTCTCG | 0.00348
25 | ATATGTGGGTTAAGGGTCATTCAGGTTGGTTCGC | 3.07
26 | TAGCCTAGGTCATGCGGGCCGGTATAGTGTCGGC | 0.206
27 | ATCTCTAGGTAAAGATAGTTCGGTGAATGCAAAT | 0.268
28 | TAGTCTAGGTCAGATCGGGCCAGTATACGCTATA | 0.186
29 | AGTCAAAGTTCAGGACGAGGTAACGTCAAGCACG | 1.22
30 | TCTGCTAGGTCAACGCTGGTCAGCTAATCTGCTA | -0.234
31 | TCTTGTAGACCAGCAGGTTAAGAAAGCTGGCCAA | -0.542
32 | CCTAGTTGGTTAGGAGGTCACACACCGGATATGA | 2.02
33 | TCTCGGAGGACACGAAGGTCAGAGTTTTCCAGAG | 0.497
34 | GCTTACGGGTCAAAGGTTATAGGATGAATAGAAT | 0.854
35 | TCTTGTATATCAAAGGTTAAGAAAGCCGAAGCCT | 1.24
36 | CGTCCAAGGTTAATGCTAGGTCAGTGAAAGCATT | 1.76
37 | CGAACTAGGTCATCGACAGGACAGTGAATAGTAA | 0.8
38 | CCATACAGGTGAGAAGGTAACTCAGCCTCGATTA | 0.308
39 | CAAATTAGGTCAAGAGGTCAAAGTCCGCTTCCCG | 6.19
40 | TCATATAGGTAATACGGGTGAAAGTCGGCATCTA | 0.104

What follows are sequences tested on LXRb:RXRa (NR concentration 270 nM, RXRa partner concentration 90 nM) in the same assay as above.
Summary of the method: as §1

Row | Sequence | PBM binding z-score
41 | TCATATAGGTAAACAGGTGAAACTCCGTAAGTTA | 0.976
42 | TCTAGCAAGCCAGAGGGTCACTCAAGAGGTACGG | 1.04
43 | ACAGACCGGTGAGTGAAGGTAACTCAGCTGGACG | -0.711
44 | CCGACTGGGGCAAGATTACCATAACGCACAGCCA | -0.425
45 | GGAACGAGGGCAAAGTCGATAGCATCTGTCGACG | -0.096
46 | ACTATCAGTTGAGACGAGGGCAACCGATAGGTTG | -0.348
47 | AATACACGGTCACTAGGCCAGAGTAGGTACGAAT | 0.203
48 | TCTCGGAGGACACGAGAGGTCAGAGCTCGACATC | 2.53
49 | ACAGACAGGTGATGAACGTAACTCAGGCTATCAT | -0.231
50 | ATACCAAGGTGATCGTGAGGTCGTTGTTACTAAC | 1.32
51 | GCTACCAGGCCATTTGGGTCACTCAATGACGGGC | 0.301
52 | TCGAGTCGGTTACCAATGGGGCATTCAGCTTTCT | 0.26
53 | TATCGGAGGACACGAAGGTCAGAGCTTTCCAGAG | 1.14
54 | ATCGAAAGGTCGTTAGGTGAGTATACAGAAAGGC | 3.08
55 | AGTCAAAGTTCATCTAGGTAACGTACGATATGCT | 3.91
56 | ACAGACAGGTGATTAAGGTAACTCAGGCTATCAT | -0.0714
57 | AGTCAAAGTTCACTAGGTAACGTATGATTCAGCT | 3.16
58 | TCTAATAGTTGAAGGGCAACCGACGAGTCCGTTT | 0.595
59 | GCTAGCAGGCCTTTTGGGTCACTCAATGACGGGC | 0.187
60 | GCTTACGGGTCAAAGGTTATATCATGAATAGAAT | 5.78

Row | Sequence | PBM binding z-score
61 | TCTAGTTGCTCACGGAGGTCACACACGACGGGTA | 3.22
62 | CTCGAAAGATCGTGCTCAGGTGAGTATACCAAAC | -0.276
63 | TTACCAAGGAGAAAGGTCGTTGATGCACGCCTTG | 1.32
64 | GCTATTAGTTGAAAGGGCATCCGAATGATTCTCG | 0.69
65 | ATATGTGGGTTAAGGGTCATTCAGGTTGGTTCGC | 4.91
66 | TAGCCTAGGTCATGCGGGCCGGTATAGTGTCGGC | 1.43
67 | ATCTCTAGGTAAAGATAGTTCGGTGAATGCAAAT | 0.0902
68 | TAGTCTAGGTCAGATCGGGCCAGTATACGCTATA | 1.13
69 | AGTCAAAGTTCAGGACGAGGTAACGTCAAGCACG | 1.77
70 | TCTGCTAGGTCAACGCTGGTCAGCTAATCTGCTA | 1.74
71 | TCTTGTAGACCAGCAGGTTAAGAAAGCTGGCCAA | 0.0973
72 | CCTAGTTGGTTAGGAGGTCACACACCGGATATGA | 3.21
73 | TCTCGGAGGACACGAAGGTCAGAGTTTTCCAGAG | 1.22
74 | GCTTACGGGTCAAAGGTTATAGGATGAATAGAAT | 5.77
75 | TCTTGTATATCAAAGGTTAAGAAAGCCGAAGCCT | 2.13
76 | CGTCCAAGGTTAATGCTAGGTCAGTGAAAGCATT | 2.28
77 | CGAACTAGGTCATCGACAGGACAGTGAATAGTAA | 2.02
78 | CCATACAGGTGAGAAGGTAACTCAGCCTCGATTA | 0.309
79 | CAAATTAGGTCAAGAGGTCAAAGTCCGCTTCCCG | 6.05
80 | TCATATAGGTAATACGGGTGAAAGTCGGCATCTA | 0.839
